{"source": "PubChem BioAssay AID2284426", "about": "(EPA ToxCast)", "note": "Activity calls are given as the source filed them. Rule for the calls: active = hit-call score of the fitted dose curve at least 0.9, where 1 is the maximum; inactive = score below 0.9.", "data": [{"assay": "CCTE_Deisenroth_DEVTOX-GLR_Ecto_CellCount: Viability Assessment in CCTE's DevTox GLR-Ecto Assay, Deisenroth Lab", "procedure": "CCTE_Deisenroth_DEVTOX-GLR_Ecto assay is a cell-based, multiplex-readout assay that uses RUES2-GLR, a human pluripotent cell line, with measurements taken at 48 hours after chemical dosing in a 384-well microplateCCTE_Deisenroth_DEVTOX-GLR_Ecto_CellCount is 1 of 4 assay components calculated from the CCTE_Deisenroth_DEVTOX-GLR_Ecto assay and it measures cell count. Using fluorescent nuclei staining, gain-of-signal activity can be used to understand changes in cell viability with fluorescent microscopy. It is designed to make measurements of nuclei counts as a surrogate for cell number, as detected with optical fluorescence microscopy by Perkin Elmer Harmony nuclei detection algorithm. To generalize the intended target to other relatable targets, this assay component is annotated to the cell cycle intended target family, where the subfamily is cytotoxicity.Data from the assay component CCTE_Deisenroth_DEVTOX-GLR_Ecto_CellCount was analyzed as 1 assay endpoint. The endpoint the percent change in the cell count relative to the 0.2% DMSO control in the CCTE_Deisenroth_DEVTOX-GLR_Ecto assay. Furthermore, this assay endpoint can be referred to as a […] readout, because this assay has produced multiple assay endpoints where this one serves as a measure of cytotoxicity.\nAll assay protocols are aligned to the DevTox GLR-Endo assay workflow. Cells are seeded into 384-well microplates for 24 hours prior to initiating differentiation in defined media for a total duration of 48 hours. A total of two chemical exposures are administered in 24-hour intervals during the 48-hour differentiation period. At the assay termination point, cells are fixed and stained with a fluorescent dye demarcating the nucleus. High-content imaging is used to acquire brightfield and fluorescent channel images across 5 fields per well. Cell identification and mean biomarker fluorescence intensities are calculated with image analysis software to determine the total cell counts for viability assessment and the biomarker expression frequency for each lineage-dependent assay. A typical experimental design tests a 10-point concentration series (1 nM - 200 uM) for 28 compounds in single technical replicate. Assay plate controls include non-differentiated pluripotent cells (baseline control), lineage-specific differentiated cells (differentiation control), and DMSO solvent exposed differentiated cells (solvent control). Experiments typically comprise a minimum of four experimental replicates (n=4).", "values": [{"smiles": "CC1(C)S[C@@H]2[C@H](NC(=O)Cc3ccccc3)C(=O)N2[C@H]1C(=O)O", "outcome": "inactive"}, {"smiles": "CCN(CC)CCNC(=O)c1c(C)[nH]c(/C=C2\\C(=O)Nc3ccc(F)cc32)c1C", "AC50": "1.25 µM (active)"}, {"smiles": "Nc1cccc2c1C(=O)N(C1CCC(=O)NC1=O)C2=O", "note": "(stereo unspecified)", "outcome": "inactive"}, {"smiles": "CC1=C(/C=C/C(C)=C/C=C/C(C)=C/C(=O)O)C(C)(C)CCC1", "AC50": "0.0242 µM (active)"}, {"smiles": "CCCC(CCC)C(=O)O", "outcome": "inactive"}, {"smiles": "CN(Cc1cnc2nc(N)nc(N)c2n1)c1ccc(C(=O)N[C@@H](CCC(=O)O)C(=O)O)cc1", "outcome": "inactive"}, {"smiles": "O=C1CCC(N2C(=O)c3ccccc3C2=O)C(=O)N1", "note": "(stereo unspecified)", "outcome": "inactive"}, {"smiles": "CC/C(=C(/CC)c1ccc(O)cc1)c1ccc(O)cc1", "outcome": "inactive"}, {"smiles": "CC(=O)Nc1ccc(O)cc1", "outcome": "inactive"}, {"smiles": "O=C1NC(=O)C(c2ccccc2)(c2ccccc2)N1", "outcome": "inactive"}, {"smiles": "CS(=O)(=O)OCCCCOS(C)(=O)=O", "AC50": "20.4 µM (active)"}, {"smiles": "O=c1[nH]cc(F)c(=O)[nH]1", "AC50": "3.87 µM (active)"}, {"smiles": "Nc1nc2ncc(CNc3ccc(C(=O)N[C@@H](CCC(=O)O)C(=O)O)cc3)nc2c(=O)[nH]1", "outcome": "inactive"}, {"smiles": "CC(C)(c1ccc(O)cc1)c1ccc(O)cc1", "outcome": "inactive"}, {"smiles": "CC1=C(/C=C/C(C)=C/C=C/C(C)=C\\C(=O)O)C(C)(C)CCC1", "AC50": "0.46 µM (active)"}, {"smiles": "O=C1NS(=O)(=O)c2ccccc21", "outcome": "inactive"}]}]}
